Nrf2 inh = blocks Nrf2 signaling; A549 ARE-Fluc reporter, luciferase luminescence, 18-24 h; Potency, µM (highest dose often 46 µM), hits mostly inhibitors; hit rate 2.1% among 360,000; further: nearly all actives have a fitted effect of over 60% in size
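A549 ARE_Fluc cells (5000/well, 5% FBS OPTI-MEM) pre-incubated 2 h, then treated with compounds 18-24 h at 37C/5% CO2 in concentration-response. CellTiter-Fluor viability read first; BugLite luciferase luminescence after 15 min at room temperature gives Nrf2 activity.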
IL-2 act = IL-2 activation; IL-2 activation reporter assay, cell-based qHTS; stimulated with anti-CD3/CD4/CD28 beads; in transgenic mouse T cells; activation, % (series mostly up to about 46 µM); hit rate 0.065% among 360,000; AID 652025; in the data active means activation above about 50%; inconclusive means mostly about 30% to 49%
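Quantitative HTS in unstimulated transgenic mouse T cells, with memory T cells as non-tolerant control and PMA/ionomycin as tolerance-bypass control. Compound pretreatment lasted 60 minutes before 18 h bead stimulation; EGFP/DsRed fluorescence read.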
A549 viability = A549 cytotoxicity, counter-screen for Nrf2 inhibitors. Potency, µM (series often up to 46 µM), usual class: inhibitors. AID 504648. hit rate 0.16% among 390,000. A549 ARE-Fluc cells, CellTiter-Fluor viability, 18-24 h
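A549 ARE_Fluc cells in 5% FBS OPTI-MEM were exposed to compounds in concentration-response for 18-24 h at 37 deg C. Viability was read by CellTiter-Fluor fluorescence (Ex 405/Em 525) after 30 min, before the luciferase read.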
Nrf2 ARE act = Nrf2 pathway activation. Potency, µM (series often up to 46.1 µM), usual class: activators. hit rate 0.31% among 410,000. AID 624171. AREc32 ARE-luciferase reporter (MCF7-derived line), luminescence, 24 h; further: nearly all actives have a fitted effect of over 65% in size
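ARE activation measured as luciferase luminescence (Steady-Glo, 30 min RT) in AREc32_Fluc cells after 24 hr compound exposure at 37 deg C, 5% CO2; cells seeded overnight at 1000/well in OPTI-MEM, 5% FBS.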
Large screens that a line does not name were inactive; ! = not confirmed by another sample. A selection: hits, their analogues and other compounds. The true share with any hit is near 2.3%. Unless noted, the call rests on the fitted dose curve; in most records, active means well fitted curve in the direction sought with a large enough effect; inconclusive means small, poorly fitted or top-dose-only effect, or another doubt; inactive means no such curve, though single readings can be large; an effect the other way counts as inactive or inconclusive.

Cc1ccc(NC(=S)NNc2ncc(C(F)(F)F)cc2Cl)cc1	Nrf2 inh 23.1µM
CS(=O)(=O)Nc1ccccc1C(=O)Nc1cc(Cl)cc(Cl)c1	Nrf2 inh 13µM
CCN1C(=O)[C@H]2[C@@H](c3ccc(-c4ccccc4)cc3)N3CCC[C@@]3(C(=O)OC)[C@H]2C1=O	Nrf2 inh 15µM
COc1ccccc1NS(=O)(=O)c1ccc2c(c1)CCC(=O)N2	none (no result: IL-2 act, Nrf2 ARE act)
COc1ccc(C(=O)c2sc3nc(C)cc(-c4cccs4)c3c2N)cc1OC	Nrf2 inh 10µM, IL-2 act 550
CCOC(=O)c1sc(NC(=O)CSc2ncn(-c3ccccc3)n2)nc1C	none
Cc1ccc(N2CCN(C(=O)CCS(=O)(=O)c3cc4c(cc3Cl)NC(=O)CO4)CC2)c(C)c1	Nrf2 inh 26µM (no result: IL-2 act)
Cc1ccc(C)c(Nc2nc3c(S(=O)(=O)c4ccc(C(C)C)cc4)nnn3c3ccsc23)c1	Nrf2 inh 16.4µM, A549 viability inconclusive (no result: IL-2 act)
Cc1c(Cl)cccc1NC(=O)c1cc(-c2cccs2)on1	Nrf2 ARE act inconclusive (no result: IL-2 act)
Cc1ccc(C2C=C(c3ccccc3)Nc3nc(NS(=O)(=O)c4ccc(C)cc4)nn32)cc1 (stereo not given)	none (no result: Nrf2 inh, IL-2 act)
Cc1ccc(/C=C2\SC(=S)N(CCCC(=O)NC3CCCC3)C2=O)cc1	Nrf2 inh 10.3µM
N#CNC(=Nc1cccc(F)c1)SCc1ccccc1	none
Cc1ccc(S(=O)(=O)N2CCc3ccccc3C2)cc1	none
O=C(C=Cc1ccccc1)c1cc(Br)ccc1O	Nrf2 inh inconclusive, Nrf2 ARE act inconclusive
COc1cc(/C=C/C(=O)Nc2cccc(S(=O)(=O)N3CCOCC3)c2)ccc1OCC#N	Nrf2 inh 15µM
O=S(=O)(c1ccc2ccccc2c1)N1CCN(C(=S)Nc2ccccc2F)CC1	Nrf2 inh 15µM
N#CN1CCC(NC(=O)c2ccc(C(F)(F)F)cc2)CC1	none (no result: IL-2 act, Nrf2 ARE act)
CCc1nc(N2CCN(C(=O)c3ccco3)CC2)c2oc3ccccc3c2n1	Nrf2 inh inconclusive
O=C(CSc1ccncc1)Nc1ccc2ccccc2c1	none
CCOc1ccc(CNC(=O)c2ccc3c(c2)nc2n3CCC(C)C2)cc1OC (stereo not given)	none (no result: Nrf2 inh, IL-2 act)
O=C1CCCC2=C1C1(CCC1)N=C(Nc1nc3ccccc3o1)N2	none (no result: IL-2 act, Nrf2 ARE act)
Cc1ccc(CN(Cc2ccco2)C(=O)COc2ccc(C(C)C)cc2)cc1	Nrf2 inh 18µM (no result: IL-2 act)
CCOC(=O)Cn1c(=O)n(CC2CCCO2)c2nc(-c3ccccc3F)nc(C(N)=O)c21 (stereo not given)	none (no result: Nrf2 inh, IL-2 act)
O=C(OCC#CCSc1nnc(-c2cccc3ccccc23)o1)C1CCC1	none (no result: IL-2 act, Nrf2 ARE act)
COCc1nnc(NC(=O)c2ccc(S(=O)(=O)N3CCCc4ccccc43)cc2)o1	A549 viability inconclusive
Fc1cccc(Cl)c1/C=C/c1cnc2ccccc2n1	Nrf2 inh inconclusive, Nrf2 ARE act 3.5µM
COc1ccc(-c2nc(NC(=O)C3CC(=O)N(Cc4ccco4)C3)sc2C)cc1 (stereo not given)	Nrf2 inh 23.1µM, A549 viability inconclusive
CCCCc1c(C)c(C#N)c2nc3ccccc3n2c1NCCN(C)C	Nrf2 inh 6.5µM, A549 viability 6.5µM
CCn1c(O)c(/C=N/N=C/c2ccc(OC)cc2)c2cc(C3=NNC(=O)CC3)ccc21	IL-2 act 214.9
COc1ccccc1N1CCN(c2csc3ccccc3c2=O)CC1	none (no result: Nrf2 inh, IL-2 act)
c1ccc(C(Cc2nc(-c3ccncc3)no2)c2ccccc2)cc1	Nrf2 inh 8.2µM
COc1cc(/C=C/C(=O)c2ccc(O)cc2)ccc1OCC#N	Nrf2 inh 26µM, A549 viability inconclusive, Nrf2 ARE act inconclusive
CCN(CC)c1ccc(/C=N/NC(=O)CNC(=O)C2COc3ccccc3O2)c(O)c1 (stereo not given)	Nrf2 inh 23µM
COC(=O)c1c(-c2ccc(F)cc2)csc1NC(=O)C1CCCO1 (stereo not given)	Nrf2 inh 18.4µM
CC(C)c1nc(Nc2nc3ccccc3o2)nc2c1CCCC2	none (no result: IL-2 act, Nrf2 ARE act)
Cc1ccc(N2C(=O)C(CC(=O)Nc3ccc(F)cc3)N(Cc3ccc4c(c3)OCO4)C2=O)cc1 (stereo not given)	none (no result: IL-2 act)
CN(C)S(=O)(=O)c1cccc(NC(=O)/C=C/c2ccc(S(=O)(=O)N3CCOCC3)cc2)c1	Nrf2 inh 23µM
COc1ccc(-c2noc(CCCC(=O)O)n2)cc1	Nrf2 inh 1.8µM
